About 2,300 (0.77%) of roughly 300,000 compounds were called active. Many of the other results were omitted from the sample, so actives are more common in it than they were. A number with no mark means an inactive call.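 Rule for the calls: active = more than half of replicate wells show activity change below -50%, luminescence cut by over half; inconclusive = some wells, but at most half, below -50%; inactive = no replicate well below -50%.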

This assay in a line: HSF1 inhibitors in luciferase reporter cells, primary screen, cell-based, NIH3T3, luminescence (AID 2098).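 Note: luciferase reports HSF-1 transcriptional activity via heat shock element; 0% = median of DMSO wells and -100% = zero luminescence signal.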 As to conditions: NIH3T3-HGL HSE-luciferase, MG132-induced, luminescence 8 h; stronger effect = lower value; screened at 7.5 µM (by protocol).
Regarding `COc1ccc(-c2nnc(SCC(=O)Nc3cccnc3Cl)n2C)cc1`, the activity change, negative = inhibition was -3.85%. With `O=C(COc1ccccc1)Nc1cc2c3c(c1)CC(=O)N3CCC2`, the activity change, negative = inhibition was 2.82%.

With `CCCCn1c(N)c(N(CC(C)C)C(=O)c2cccc(S(=O)(=O)N3CCN(C(C)=O)CC3)c2)c(=O)[nH]c1=O`, the activity change, negative = inhibition was 0.146%. `CN1CCN(C(=O)C2C3C=CC(C3)C2C(=O)O)CC1` (stereo not drawn): the activity change, negative = inhibition was -0.614%. As for `O=C(NCCS(=O)(=O)NCc1ccc(Cl)cc1)c1ccccc1`, the activity change, negative = inhibition was 2.35%. Regarding `COCCCNC(=S)N1CCCC(c2nc3cc(C)c(C)cc3[nH]2)C1` (stereo not drawn), the activity change, negative = inhibition is 5.14%. On to `Cc1cc(C(=O)COC(=O)CNC(=O)c2ccc(F)cc2)c(C)n1Cc1ccco1`, for which the activity change, negative = inhibition is -53.9% (active). Take `O=C(OCC1OC(Oc2ccc(O)cc2)C(O)C(O)C1O)c1ccccc1` (stereo not drawn): the activity change, negative = inhibition was -1.79%. Regarding `C=CCn1c(C)cc(C2=NNC(=NCC)SC2)c1C`, the activity change, negative = inhibition was -77.6% (active). In the case of `Cn1c(=O)c2ccccc2n(CC(=O)Nc2ccc3c(c2)OCCO3)c1=O`, the activity change, negative = inhibition was -3.8%.

Regarding `Cc1ccc(C(=O)NN(CCC#N)C2=NS(=O)(=O)c3ccccc32)cc1`, the activity change, negative = inhibition is -53.5% (active). On to `NS(=O)(=O)c1ccc(CNC(=O)c2cnccn2)cc1`, for which the activity change, negative = inhibition is -54.3% (active). The figure for `Cc1ccc(S(=O)(=O)CCC(=O)OCC(=O)N(C)C2CCS(=O)(=O)C2)cc1` (stereo not drawn) is -3.16%; for `COC(=O)c1nc(NC(=O)c2ccc(F)cc2)n[nH]1` it is 3%; for `Cc1cccc(C(=O)Nc2nnc(S(=O)(=O)N3CCCCCC3)s2)c1` it is -1.91%. The figure for `Cc1ccc(C(=O)C(C)OC(=O)Cc2n[nH]c(=O)c3ccccc23)cc1C` (stereo not drawn) is -5.5%; for `CC1CCN(CC(O)COc2ccc(C(=O)c3ccccc3)cc2)CC1` (stereo not drawn) it is -15%. Regarding `CCOc1ccc(NCCC(=O)c2ccc3c(c2)OCO3)cc1`, the activity change, negative = inhibition was -1.61%. `CCCCn1c(N)c(N(CCC(C)C)C(=O)CC2OC(=O)c3ccccc32)c(=O)[nH]c1=O` (stereo not drawn): the activity change, negative = inhibition is 3.21%. For the molecule `CC(C)Cn1c(N2CCN(C(=O)/C=C/c3ccccc3)CC2)nc2ccccc21`, the activity change, negative = inhibition was -65.4% (active). The figure for `COc1ccc(Cl)cc1C(=O)NNC(=S)NC1CCCC1` is 6.56%; for `COc1ccccc1C(=O)OCC(=O)NCCNC(=O)COC(=O)c1ccccc1OC` it is -54.9% (active); for `OCCCNc1nc(-c2ccccc2)c2cc(Cl)ccc2n1` it is -1.41%. In the case of `COc1ccc(C(=O)N(Cc2ccccc2)c2ccc(C)cc2)cc1S(=O)(=O)N1CCOCC1`, the activity change, negative = inhibition is 4.46%. The same measure for `CCCCn1c(N)c(N(CC)C(=O)c2ccc(N(C)S(=O)(=O)c3ccc(C)cc3)cc2)c(=O)[nH]c1=O`: -4.56%; for `Cc1ccc(OCCNC(=O)CN2C(=O)NC3(CCCC3)C2=O)cc1`: -2.16%. Turning to `COc1ccc(C(=O)Nc2ccccc2C(=O)N/N=C/c2ccc(O)c(OC)c2)cc1`, the activity change, negative = inhibition was -88.5% (active). The figure for `COc1ccc2[nH]c(=O)c(CN(Cc3cccnc3)S(=O)(=O)c3ccccc3F)cc2c1` is -52.3% (active); for `O=C(NCc1ccccc1)c1ccc(CNc2c(N3CCCC3)c(=O)c2=O)cc1` it is -3.59%; for `CC(=O)Nc1ccc(NC(=O)C(C)OC(=O)C2CC(=O)N(CCc3ccccc3)C2)cc1` (stereo not drawn) it is -2.7%. For the molecule `CC(C)N(Cc1nnc(-c2ccc(Cl)cc2)o1)C(=O)C1=COCCO1`, the activity change, negative = inhibition is -0.126%. As to `COc1ccc(C(=O)N/N=C2\CCS(=O)(=O)c3ccc(F)cc32)cc1OC`, the activity change, negative = inhibition is 9.4%. On to `COc1cc(/C=N/NC(=O)c2ccc(N3CCCC3=O)cc2)ccc1O`, for which the activity change, negative = inhibition is -2.17%. As for `c1c2c(cc3sc(N4CCCCC4)nc13)OCCO2`, the activity change, negative = inhibition is -55.1% (active). The same measure for `CC(=O)N[C@H]1[C@H]([C@H](O)[C@H](O)CO)OC(C(=O)O)=C[C@@H]1O`: -3.57%; for `C=CCn1c(C)cc(C(=O)CN2C(=O)c3ccccc3C2=O)c1C`: 8.2%. The figure for `COC(=O)C1=CN(c2ccc(F)c(F)c2)C=C(C(=O)OC)C1c1ccc([N+](=O)[O-])cc1` is -77.3% (active); for `CCCCN1C(N)=NC[C@@H]1CC1CCCCC1` it is -7.88%; for `Cc1ccc(C)c(OCCC(=O)OCC(=O)NC(=O)NCc2ccccc2)c1` it is -6.76%. With `COc1ccc(N(CC(=O)NC2CCCCCCC2)S(=O)(=O)c2c(C)nn(C)c2C)cc1`, the activity change, negative = inhibition is -60.7% (active).

On to `COC(=O)CCNc1ccc2c(c1)OCCO2`, for which the activity change, negative = inhibition was -72.6% (active). The same measure for `O=C(NCc1ccccc1)c1onc(CSc2ccncc2)c1C(=O)NCc1ccccc1`: -22.7%; for `COc1ccc(N(CC(=O)NC2CCCCC2)S(=O)(=O)c2c(C)[nH]c(=O)[nH]c2=O)cc1`: 4.32%.

With `Cc1ccc(NC(=O)NCC(c2cccnc2)N2CCOCC2)cc1` (stereo not drawn), the activity change, negative = inhibition was -69.8% (active). For the molecule `COc1cccc(NC(=O)C2CCCN(c3ncnc4c3nc3n4CCCCC3)C2)c1` (stereo not drawn), the activity change, negative = inhibition is -3.75%. `COc1ccc(C2=NOC(Cn3nc(C(=O)NCc4ccc5c(c4)OCO5)cc3-c3ccccc3)C2)cc1` (stereo not drawn): the activity change, negative = inhibition was 2.18%. Regarding `CC(C)(CCl)C(=O)Nc1ccc(Sc2ccc(F)cc2)cc1`, the activity change, negative = inhibition is 6.39%. Regarding `CCOc1ccc(S(=O)(=O)Nc2cccc(C(=O)NCC3(N4CCCCC4)CCCCC3)c2)cc1`, the activity change, negative = inhibition is -3.29%. The same measure for `CC1CCN(CC(=O)Nc2nccs2)CC1`: -53.5% (active). The figure for `Cn1c(SCC(=O)c2ccccc2)ncc(C(=O)Nc2ccc(F)cc2)c1=O` is 3.83%; for `CC(=O)Nc1cccc(C(=O)OCC(=O)c2ccc3c(c2)OCO3)c1` it is -8.13%; for `COc1ccc(C(=O)NCC(c2ccco2)N2CCc3ccccc32)cc1OC` (stereo not drawn) it is 2.71%. Take `O=c1c2ccccc2nc2n1C1(CCCCC1)Cc1ccccc1-2`: the activity change, negative = inhibition was 15.3%. Regarding `CCCCn1c(N)c(N(CCOC)C(=O)c2sc3ccccc3c2Cl)c(=O)[nH]c1=O`, the activity change, negative = inhibition is -1.16%.

For the molecule `CC(=O)N/C(=C\c1ccccc1)C(=O)OC(C)C(=O)N(C)c1ccccc1` (stereo not drawn), the activity change, negative = inhibition was 1.34%. For the molecule `O=S(=O)(NCc1ccccn1)c1ccc(Br)s1`, the activity change, negative = inhibition was -3.36%. Consider `CN(/N=C/c1ccccc1)C(=S)c1ccccc1`, for which the activity change, negative = inhibition is -0.878%.

For the molecule `Cc1cccc(-n2ncc(C#N)c2-n2cccc2)c1`, the activity change, negative = inhibition was 2.7%.

These data come from PubChem BioAssay AID2098 (Broad Institute, 2009).
